# Methyltransferases – Primary Screen for Target Class Profiling of Small Molecule Inhibitors of Methyltransferases | AID 1745853, 2022 | 25,000 compounds, 3.9% hits | calls only at 40 µM | purified enzyme, MTase-Glo SAH luminescence; hits give low values; call rule not given here
#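 Each enzyme was reacted with SAM and its substrate, with compounds tested once at 40 uM; SAH formed was read by MTase-Glo luminescence.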
# MTase-Glo ctr – detection enzyme interference, methyltransferase counter-screen. 180 compounds, 6% hits. Potency, µM (titrated, usually from 57.3 µM), most hits filed as inhibitors. shares compounds with Methyltransferases. MTase-Glo coupled enzymes, SAH conversion luminescence, no MTase. AID 1745851; active = well fitted inhibition curve with a large enough effect; inconclusive = small, poorly fitted or top-dose-only effect
# Calls only; . = inactive; ? = inconclusive; + = active, no number. Only a selection was taken, and hits are over-represented in it overall.
SMILES,Methyltransferases,others
CCC1c2cccn2-c2ccccc2CN1C(=O)Nc1cc(Cl)ccc1C(=O)OC (stereo not given),.,
COc1ccc(NC(=O)N2Cc3ccccc3-n3cccc3C2c2ccccc2Cl)cc1OC (stereo not given),.,
O=C(Nc1cccc2c1CCCC2)N1Cc2ccccc2-n2cccc2C1c1cccs1 (stereo not given),.,
CN(CCc1ccccn1)C[C@H]1CN2CC[C@H]1C[C@@H]2CNC(=O)c1ccco1,.,
COc1ccc(C2c3cccn3-c3ccccc3CN2C(=O)Nc2ccc3c(c2)OCCO3)cc1 (stereo not given),.,
O=C(Nc1ccc(F)cc1)N1Cc2ccccc2-n2cccc2C1c1ccc(F)cc1 (stereo not given),.,
CCOc1ccc(NC(=O)N2Cc3ccccc3-n3cccc3C2C(C)C)cc1 (stereo not given),.,
Cc1ccc(C)c(NC(=O)N2Cc3ccccc3-n3cccc3C2C(C)C)c1 (stereo not given),.,
CCCCCOc1cc2c(cc1-c1cc(/C=C/C(=O)O)ccc1O)C(C)(C)CCC2(C)C,+,
CC1CCCCCC(=O)c2c(O)cc(O)cc2CC(=O)O1 (stereo not given),.,
O=C(Nc1cc(F)ccc1F)N1Cc2ccccc2-n2cccc2C1c1cccs1 (stereo not given),.,
CCc1ccc(C2c3cccn3-c3ccccc3CN2C(=O)Nc2cc(C)ccc2OC)cc1 (stereo not given),.,
COc1ccc(-c2cc([C@H]3CN4CC[C@H]3C[C@@H]4COC(=O)NC3CCCCC3)nc(C)n2)cc1,.,
COc1ccc(C2c3cccn3-c3ccccc3CN2C(=O)Nc2ccc(F)cc2F)cc1OC (stereo not given),.,
COc1cccc(CNC(=O)N2Cc3ccccc3-n3cccc3C2c2ccc(C(C)C)cc2)c1 (stereo not given),.,
CCC1c2cccn2-c2ccccc2CN1C(=O)Nc1ccccc1F (stereo not given),.,
Cc1ccc(CNC(=O)N2Cc3ccccc3-n3cccc3C2c2cccc(C)c2)cc1 (stereo not given),.,
CCc1ccc(C2c3cccn3-c3ccccc3CN2C(=O)Nc2ccccc2)cc1 (stereo not given),.,
COc1ccc(C2c3cccn3-c3ccccc3CN2C(=O)Nc2ccc(Br)cc2)cc1 (stereo not given),.,
Cc1ccc(C2c3cccn3-c3ccccc3CN2C(=O)Nc2ccccc2Br)cc1 (stereo not given),.,
Cn1nc(-c2ccc(F)cc2)cc1[C@H]1CN2CC[C@H]1C[C@@H]2CNC(=O)c1cccs1,.,
CC(C)CCNC(=O)N1Cc2ccccc2-n2cccc2C1c1ccccc1 (stereo not given),.,
CCOC(=O)Cc1ccc(NC(=O)N2Cc3ccccc3-n3cccc3C2CC)cc1 (stereo not given),.,
CCCN(CCC)[C@@H]1CCc2ccc(O)cc2C1,.,
CNC1CCc2ccccc21 (stereo not given),+,MTase-Glo ctr=.
SMILES,Methyltransferases,others
CCOc1ccccc1NC(=O)N1Cc2ccccc2-n2cccc2C1c1ccccc1Cl (stereo not given),.,
COc1ccccc1-c1cc([C@H]2CN3CC[C@H]2C[C@@H]3CNC(=O)N2CCOCC2)n(C)n1,.,
CCC1c2cccn2-c2ccccc2CN1C(=O)Nc1ccccc1 (stereo not given),.,
Cn1nc(-c2ccc3ccccc3c2)cc1[C@H]1CN2CC[C@H]1C[C@@H]2CNC(=O)c1ccco1,.,
Cc1cc(C)cc(NC(=O)N2Cc3ccccc3-n3cccc3C2c2cccc(C)c2)c1 (stereo not given),.,
C=C(CO)C(=O)O[C@H]1CC(=C)[C@@H]2C[C@H](O)C(=C)[C@@H]2[C@H]2OC(=O)C(=C)[C@@H]21,+,
Cc1c(Cl)cccc1NC(=O)N1Cc2ccccc2-n2cccc2C1c1ccccc1 (stereo not given),.,
CCc1ccc(C2c3cccn3-c3ccccc3CN2C(=O)NCCCOC)cc1 (stereo not given),.,
COc1ccc(-c2cc([C@H]3CN4CC[C@H]3C[C@@H]4CN)nc(C)n2)cc1OC,+,MTase-Glo ctr=.
CC1c2cccn2-c2ccccc2CN1C(=O)Nc1ccccc1 (stereo not given),.,
CCCN(CCC)C1CCc2ccc(O)cc2C1 (stereo not given),+,
CCc1ccc(C2c3cccn3-c3ccccc3CN2C(=O)Nc2ccc3c(c2)OCCO3)cc1 (stereo not given),.,
CC(C)NC(=O)NC[C@H]1C[C@@H]2CCN1C[C@@H]2CN1CCC(Cc2ccccc2)CC1,.,
CCC(CC)c1cc([C@H]2CN3CC[C@H]2C[C@@H]3CNC(=O)C2CCC2)nc(-c2ccncc2)n1,.,
Cc1ccc(NC(=O)N2Cc3ccccc3-n3cccc3C2c2cccs2)cc1F (stereo not given),.,
COc1ccc(C2c3cccn3-c3ccccc3CN2C(=O)Nc2cc(Cl)ccc2OC)cc1 (stereo not given),.,
Cc1cccc(C2c3cccn3-c3ccccc3CN2C(=O)Nc2cccc(C)c2C)c1 (stereo not given),.,
CC1CCN(CC2CCCCCN2C(=O)Cc2ccccc2)CC1 (stereo not given),.,
COc1cccc(NC(=O)N2Cc3ccccc3-n3cccc3C2c2cc(F)cc(F)c2)c1 (stereo not given),.,
CC(=O)c1cccc(NC(=O)NC[C@H]2C[C@@H]3CCN2C[C@@H]3c2cc(-c3ccc(F)cc3)nc(C)n2)c1,+,MTase-Glo ctr=?
CC(=O)NC[C@H]1C[C@@H]2CCN1C[C@@H]2c1cc(-c2ccc3ccccc3c2)nn1C,+,MTase-Glo ctr=?
CCc1ccccc1NC(=O)N1Cc2ccccc2-n2cccc2C1C (stereo not given),.,
Cc1[nH]nc2ccc(-c3cncc(OC[C@@H](N)Cc4c[nH]c5ccccc45)c3)cc12,+,
C[C@H]1CCCC(=O)CCC/C=C/c2cc(O)cc(O)c2C(=O)O1,+,
CCc1ccc(NC(=O)N2Cc3ccccc3-n3cccc3C2CC)cc1 (stereo not given),.,
SMILES,Methyltransferases,others
O=c1ccc2[nH]cc(C3=CCNCC3)c2[nH]1,+,
COc1ccc(OC)c(NC(=O)N2Cc3ccccc3-n3cccc3C2c2cc(F)cc(F)c2)c1 (stereo not given),.,
CC(C)c1ccc(C2c3cccn3-c3ccccc3CN2C(=O)Nc2cc(F)ccc2F)cc1 (stereo not given),.,
COc1ccc(-c2cc3c(cn2)CN(C)CCN3)cn1,+,MTase-Glo ctr=.
Cc1ccc(C2c3cccn3-c3ccccc3CN2C(=O)Nc2cc(C)cc(C)c2)cc1 (stereo not given),.,
CCCNC(=O)N1Cc2ccccc2-n2cccc2C1c1ccc(N(C)C)cc1 (stereo not given),.,
O=C(NC1CCCC1)N1Cc2ccccc2-n2cccc2C1c1cc(F)cc(F)c1 (stereo not given),.,
